Rows were chosen to be rich in hits. Some 1% of all compounds tested hit in one or more screens of this group.
RXFP1 antagonist = RXFP1 (human) relaxin receptor antagonism. 350,000 tested, 0.59% active. Q9HBX9. activity change, negative = inhibition, % at 57.5 µM. HEK293-RXFP1, relaxin-stimulated cAMP HTRF, 30 min; stronger effect = lower value. AID 1259400;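 active = activity change of -60% or lower, but not beyond a set lower limit; inconclusive = change between -60% and -40%, or beyond the set limit; inactive = change above -40%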; note: % is set by controls: 0 for no effect and ±100 for the full control effect
RXFP1 agonist = agonists of human relaxin receptor RXFP1; 370,000 tested, 0.3% active; HEK293T-RXFP1 cAMP TR-FRET, 30 min; response scale: percent of porcine relaxin response, buffer zero; Potency, µM (series often up to 57.5 µM), without a hit: at the highest dose activation, actives largely listed as activators; AID 2676; Q9HBX9; note: potency is the fitted concentration of half-maximal effect; % is set by controls: 0 for no effect and ±100 for the full control effect; nearly all actives have a fitted effect of over 60% in size
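cAMP rise read by TR-FRET after 30 min, 37C compound exposure (up to 58 uM) in RXFP1-transfected HEK293 cells with Ro 20174 present. EC50 from Hill-equation fits, with 29 nM porcine relaxin as 100% and buffer as basal.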
gsp antagonist = antagonizes gsp, the McCune-Albright syndrome mutation | gsp-mutant cells, cAMP HTRF, 30 min | Potency, µM (highest dose often 76.9 µM), for inactives: at the top dose activity change, negative = inhibition, most hits filed as inhibitors | 340,000 tested, 0.4% active; calls by dose curve; cell line not stated here;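 note: intracellular cAMP measured with PDE inhibitor Ro 20-1724 present during compound exposure; potency is the fitted concentration of half-maximal effect; % is set by controls: 0 for no effect and ±100 for the full control effect; nearly all actives have a fitted effect of over 65% in size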
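Measurement of cellular cAMP by homogeneous time-resolved fluorescence following a 30 min compound exposure at 37C. The PDE inhibitor […] was present throughout; the assay buffer was DPBS with 0.05% BSA and 0.005% Tween 20.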
PTHR1 agonist = activates the human parathyroid hormone receptor PTHR1. Potency, µM (series often up to 115 µM), for the others: at the top dose activation, usual class: activators. HEK293 GP2 PTHR1 cells, GloSensor cAMP luminescence, 1 h. AID 743266. 410,000 tested, 0.075% active; note: potency is the fitted concentration of half-maximal effect; nearly all actives have a fitted effect of over 55% in size
Target sequence (Q03431 whole entry, looked up): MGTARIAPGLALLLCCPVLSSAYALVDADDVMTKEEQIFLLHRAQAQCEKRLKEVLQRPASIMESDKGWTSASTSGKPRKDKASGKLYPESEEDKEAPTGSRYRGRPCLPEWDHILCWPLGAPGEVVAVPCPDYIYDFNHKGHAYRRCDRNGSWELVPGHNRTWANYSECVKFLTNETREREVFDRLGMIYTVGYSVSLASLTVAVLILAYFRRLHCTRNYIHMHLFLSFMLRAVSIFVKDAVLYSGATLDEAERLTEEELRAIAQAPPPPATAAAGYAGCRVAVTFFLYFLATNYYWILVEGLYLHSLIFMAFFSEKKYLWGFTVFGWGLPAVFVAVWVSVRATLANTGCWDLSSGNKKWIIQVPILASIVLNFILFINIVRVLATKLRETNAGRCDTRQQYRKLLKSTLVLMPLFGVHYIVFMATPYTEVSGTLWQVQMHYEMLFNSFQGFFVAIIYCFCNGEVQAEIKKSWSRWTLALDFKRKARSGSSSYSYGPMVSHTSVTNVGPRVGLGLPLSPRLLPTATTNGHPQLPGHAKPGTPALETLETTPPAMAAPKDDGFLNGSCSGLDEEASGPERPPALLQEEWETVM
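HEK-293-derived GP2 cells expressing PTHR1 and a GloSensor cAMP reporter, 3,000/well, plated overnight, given luciferin plus IBMX (each 0.5 mM as added) for 1 h at 37 °C, then compound for 1 h at 37 °C. Luminescence was read after 15 min at room temperature.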
gsp ag = agonists of gsp mutant (McCune-Albright syndrome); gsp mutant cells, cAMP HTRF, 30 min; Potency, µM (highest dose often 76.9 µM), inactives show top-dose activation (cAMP increase), hits mostly activators; 340,000 tested, 0.13% active; active = well fitted activation curve with a large enough effect; inconclusive = small, poorly fitted or top-dose-only effect, or another doubt; inactive = no such curve, though single readings can be large or run the other way; cell line not stated here;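 note: phosphodiesterase inhibitor Ro 20-1724 added with compounds to block cAMP breakdown; potency is the fitted concentration of half-maximal effect; nearly all actives have a fitted effect of over 60% in size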
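Cells stably selected in G418 were plated at 2000/well, grown 16-24 hr, then given compounds in DMSO with the PDE inhibitor […] (300 uM solution added) for 30 min at 37C; cAMP was read by HTRF.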
Active calls of the source: *; i = inactive; ? = inconclusive; nt = not tested or not shown; ! = not confirmed by another sample; [ ] = dose if it differs, or a comment. Unless noted, calls come from the whole dose curve; as a rule, active = well fitted curve in the direction sought with a large enough effect; inconclusive = small, poorly fitted or top-dose-only effect, or another doubt; inactive = no such curve, though single readings can be large; an effect the other way counts as inactive or inconclusive.

SMILES	RXFP1 antagonist	RXFP1 agonist	gsp antagonist	PTHR1 agonist	gsp ag
C/C(=N/n1cnnc1)c1cccnc1	-7	0%	7%	16µM*	5%
Cc1cc(C)cc(C(=O)NC(=S)Nc2ccc(-c3cc4ccccc4oc3=O)cc2)c1	-3	6%	4%	i	4%
CC(Oc1ccccc1)C(=O)Nc1nnc2n1CCS2 (centres undefined)	8	1%	nt	32µM*	nt
Cn1c2c(c(=O)n(C)c1=O)C(C(F)(F)F)(C(F)(F)F)N=C(CCC1CCCCC1)N2	-65*	1%	8%	-43%	11%[15.4 µM]
O=C(Nc1ccccc1)Nc1cc(OCC(F)(F)F)cc(OCC(F)(F)F)c1	-72*	0%	32µM*	-37%	-3%[15.4 µM]
CCN1CCN(Cc2c3ccccc3cc3ccccc23)CC1	-60*	-1%	-1%	20%	-4%[15.4 µM]
COC(=O)c1ccc2c(=O)n(CCCCCC(=O)N3CCN(c4cccc(C)c4C)CC3)c(=O)[nH]c2c1	?	3%	nt	i	nt
CCN(CC)CCNC(=O)c1sc2ncccc2c1-n1cccc1	-10	7%	nt	-13%	nt
COc1cccc(-c2noc(C3CCCN(C(=O)c4ccc(F)cc4F)C3)n2)c1 (centres undefined)	3	1%	-14%	-21%	?
Nc1ccc(C(=O)OCC(O)CO)cc1 (centres undefined)	9	nt	nt	nt	nt
Cc1cccc(N2CCN(C(=O)C3CCCN(S(=O)(=O)c4ccc(Br)s4)C3)CC2)c1C (centres undefined)	-11	3%	nt	-28%	nt
O=C1C(C=Nc2ccccc2O)=C(O)c2ccccc21	2	1%	-3%	-14%[57.5 µM]	4%
O=C(CN1C(=O)S/C(=C\c2ccccn2)C1=O)Nc1ccccc1	8	0%	3%	-8%	17%
CCN(CC(=O)Nc1c(F)cccc1F)C(=O)CCCN1C(=O)c2cccc3cccc(c23)C1=O	2	nt	nt	i	13µM*
Cc1cc(Cl)ccc1OCC(=O)N(Cc1ccco1)Cc1ccccc1F	-61*	0%	nt	-11%	nt
O=C(CSc1nnc(-c2ccncc2)n1Cc1ccco1)Nc1ccccc1Cl	6	4%	5%	i	4%
CCOC(=O)c1nc(Nc2ccc(Nc3ccccc3)cc2)c2ccccc2n1	-11	0%	?	-42%	-15%
Cc1nc(SCc2ccc([N+](=O)[O-])cc2)n[nH]1	-73*	1%	1%	?	-24%
Cc1cnc2c(c1SCC(=O)Nc1ccc(F)cc1F)c(=O)n(C)c(=O)n2C	-4	7%	nt	-8%	nt
Cc1ccc(Cl)cc1N1CCN(C(=O)c2ccc3c(Cl)c4c(nc3c2)CCCC4)CC1	nt	-2%	nt	-22%	nt
CC1CCN(C(=O)c2cc3c(ccc4ccccc43)o2)CC1	-60*	1%	-11%	-33%	13%
OCCN1CCN(CCCN2c3ccccc3Sc3ccc(Cl)cc32)CC1	?	-2%	10%	-7%	nt
N#CC1c2ccccc2C=CN1C(=O)N(c1ccccc1)c1ccccc1 (centres undefined)	-94*	nt	-32%	-22%	-1%[15.4 µM]
O=C(Nc1ncc(Cc2ccccc2Cl)s1)C1=NCCN1	-10	1%	-13%	i	-23%
N[C@H](C(=O)O)[C@@H](O)c1ccc(O)c(O)c1	19	nt	nt	nt	nt
SMILES	RXFP1 antagonist	RXFP1 agonist	gsp antagonist	PTHR1 agonist	gsp ag
COc1ccc(C2CC(=O)Nc3c2c(C)nn3-c2nncc(-c3ccc(C)cc3)n2)c(OC)c1OC (centres undefined)	-2	-3%	nt	2%	nt
COc1cc(NC(=O)C2Cc3ccccc3N2C(=O)c2ccccc2)cc(OC)c1 (centres undefined)	-3	3%	nt	i	nt
COc1ccc(C(=O)c2sc3nc(C)cc(-c4cccs4)c3c2N)cc1	-10	5%	-15%	-27%	10µM*
CO/N=C/c1ccc(N2CCN(C(=O)c3ccc(F)cc3)CC2)c([N+](=O)[O-])c1	-5	0%	35µM*	-12%[57.5 µM]	25%
Cc1ccc(C(=O)NCC(=O)OCC(=O)c2ccc(Cl)s2)cc1	-4	7%	11%	-6%	20%
COc1ccc(C2=NN(CC(=O)NCCc3ccccc3)C(=O)CC2)cc1	-6	0%	nt	10%	nt
COc1ccc(-c2cc(-c3cc(C)ccc3O)[nH]n2)cc1	-100*	1%	-19%	-5%	26%
